# Experimental data from PubChem BioAssay (EPA / NIEHS).
# Inconclusive results are not listed. Active and inactive are the calls of the source. The calls were made as follows, unless noted: active = hit-call score of the fitted dose curve at least 0.9, where 1 is the maximum; inactive = score below 0.9.
# Columns and labels:
# [1] = read-out: Monokine induced gamma interferon (MIG), CXCL9 (gene 4283); experiment: BSK_SAg_MIG: BioMAP Diversity Plus: SAg Assay for Monokine induced gamma interferon (MIG) Biomarker Activity (AID 2283092); settings: primary human HUVEC with PBMC; actives raise or lower the signal
# Outline: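 ELISA readout of MIG/CXCL9; primary human umbilical vein endothelial cells co-cultured with peripheral blood mononuclear cells; 24 h post-dose; gain/loss fit vs DMSO baseline.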
# [2] = read-out: Interleukin-8 (IL8), CXCL8 (gene 3576); experiment: BSK_SAg_IL8: BioMAP Diversity Plus: SAg Assay for Interleukin-8 (IL8) Biomarker Activity (AID 2283094); settings: primary human HUVEC with PBMC; actives raise or lower the signal
# Outline: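 ELISA read-out of IL-8 in a primary human vascular co-culture (umbilical vein endothelium plus PBMC), taken 24 h after compound addition. Values derive from bidirectional fits against DMSO negative controls.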
# [3] = BSK_SAg_Proliferation: Cell Proliferation Assessment in the BioMAP Diversity Plus: SAg Assay (AID 2283095); settings: primary human HUVEC with PBMC;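 also: relative cell number as total protein by SRB absorbance in sub-confluent culture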
# Outline: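 Cells (endothelium plus PBMC, human primary) were dosed with chemical, cultured 96 h, fixed in 10% TCA and stained with 0.1% SRB. Absorbance at 560 nm gave relative protein, fitted bidirectionally relative to DMSO.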
# [4] = BSK_SAg_SRB: Viability Assessment in the BioMAP Diversity Plus: SAg Assay (AID 2283096); settings: primary human HUVEC with PBMC;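 also: cells read one day after compound addition; hits may be either gain or loss of signal compared with DMSO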
# Outline: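 Total protein by sulforhodamine B staining, 24 h after dosing, in HUVEC–PBMC co-culture; DMSO-referenced bidirectional fitting.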
# [5] = molecular target: human CYP19A1, CYP19A1 (gene 1588) (UniProt P11511); experiment: NVS_ADME_hCYP19A1: NovaScreen (NVS) CYP450-related Enzyme Activity (ADME) Assay for human CYP19A1 (AID 2283098; active = hit-call score of the fitted dose curve at least 0.9, where 1 is the maximum;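 as to AC50: potency for inhibitors seen as loss of fluorescent enzyme signal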)
# human CYP19A1, CYP19A1 (gene 1588), sequence (P11511 whole entry, looked up): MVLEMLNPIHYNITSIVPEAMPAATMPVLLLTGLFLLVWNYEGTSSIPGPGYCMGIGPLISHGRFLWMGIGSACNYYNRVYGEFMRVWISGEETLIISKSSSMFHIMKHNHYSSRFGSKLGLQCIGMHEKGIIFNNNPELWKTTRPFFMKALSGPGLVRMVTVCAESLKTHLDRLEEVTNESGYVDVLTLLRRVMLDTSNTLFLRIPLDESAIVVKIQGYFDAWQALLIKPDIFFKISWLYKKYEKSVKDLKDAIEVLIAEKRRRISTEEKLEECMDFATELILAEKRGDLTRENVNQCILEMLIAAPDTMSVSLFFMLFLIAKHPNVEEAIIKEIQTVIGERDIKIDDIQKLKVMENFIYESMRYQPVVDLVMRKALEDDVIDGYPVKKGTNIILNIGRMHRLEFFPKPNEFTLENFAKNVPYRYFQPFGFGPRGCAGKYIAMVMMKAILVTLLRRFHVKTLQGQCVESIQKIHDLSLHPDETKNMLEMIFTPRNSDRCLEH
# Outline: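 Biochem, cell-free; recombinant enzyme + specific substrate; fluorescence intensity at 0.5 h post-dose; 10 uM duplicate primary, conc. series for actives; acetonitrile = negative control/baseline; positive and negative controls on every plate.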
# [6] = molecular target: human CYP2A6, CYP2A6 (gene 1548) (UniProt P11509); experiment: NVS_ADME_hCYP2A6: NovaScreen (NVS) CYP450-related Enzyme Activity (ADME) Assay for human CYP2A6 (AID 2283099; active = hit-call score of the fitted dose curve at least 0.9, where 1 is the maximum)
# human CYP2A6, CYP2A6 (gene 1548), sequence (P11509 whole entry, looked up): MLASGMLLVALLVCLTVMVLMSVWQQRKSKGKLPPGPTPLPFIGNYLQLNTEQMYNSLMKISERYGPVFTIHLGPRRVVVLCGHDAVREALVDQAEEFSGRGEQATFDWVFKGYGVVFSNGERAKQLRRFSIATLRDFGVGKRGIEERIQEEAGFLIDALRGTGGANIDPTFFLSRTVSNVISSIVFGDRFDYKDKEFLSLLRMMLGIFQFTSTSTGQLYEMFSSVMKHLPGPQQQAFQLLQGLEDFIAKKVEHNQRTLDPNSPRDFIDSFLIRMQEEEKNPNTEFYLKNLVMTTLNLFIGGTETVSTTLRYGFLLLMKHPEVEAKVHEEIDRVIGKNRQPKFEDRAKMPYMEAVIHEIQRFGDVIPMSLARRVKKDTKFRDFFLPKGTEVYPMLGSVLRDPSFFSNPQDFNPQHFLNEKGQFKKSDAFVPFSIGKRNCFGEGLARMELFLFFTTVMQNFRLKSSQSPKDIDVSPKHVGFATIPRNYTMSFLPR
# Outline: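 Loss of fluorescence signal relative to acetonitrile vehicle reported CYP2A6 inhibition in a cell-free system using insect-cell-derived enzyme. Readings were taken at 0.5 h; top concentration in follow-up dose series was 20 uM.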
# [7] = molecular target: human CYP1A1, CYP1A1 (gene 1543) (UniProt P04798); experiment: NVS_ADME_hCYP1A1: NovaScreen (NVS) CYP450-related Enzyme Activity (ADME) Assay for human CYP1A1 (AID 2283100; active = hit-call score of the fitted dose curve at least 0.9, where 1 is the maximum)
# Outline: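 Inhibition of recombinant CYP1A1 turnover was assessed fluorometrically in a biochemical format 1 h after compound exposure. Testing began at 10 uM in duplicate and progressed to concentration series reaching 20 uM, with on-plate positive and negative controls.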
# [8] = molecular target: human CYP2B6, CYP2B6 (gene 1555) (UniProt P20813); experiment: NVS_ADME_hCYP2B6: NovaScreen (NVS) CYP450-related Enzyme Activity (ADME) Assay for human CYP2B6 (AID 2283101; active = hit-call score of the fitted dose curve at least 0.9, where 1 is the maximum)
# human CYP2B6, CYP2B6 (gene 1555), sequence (P20813 whole entry, looked up): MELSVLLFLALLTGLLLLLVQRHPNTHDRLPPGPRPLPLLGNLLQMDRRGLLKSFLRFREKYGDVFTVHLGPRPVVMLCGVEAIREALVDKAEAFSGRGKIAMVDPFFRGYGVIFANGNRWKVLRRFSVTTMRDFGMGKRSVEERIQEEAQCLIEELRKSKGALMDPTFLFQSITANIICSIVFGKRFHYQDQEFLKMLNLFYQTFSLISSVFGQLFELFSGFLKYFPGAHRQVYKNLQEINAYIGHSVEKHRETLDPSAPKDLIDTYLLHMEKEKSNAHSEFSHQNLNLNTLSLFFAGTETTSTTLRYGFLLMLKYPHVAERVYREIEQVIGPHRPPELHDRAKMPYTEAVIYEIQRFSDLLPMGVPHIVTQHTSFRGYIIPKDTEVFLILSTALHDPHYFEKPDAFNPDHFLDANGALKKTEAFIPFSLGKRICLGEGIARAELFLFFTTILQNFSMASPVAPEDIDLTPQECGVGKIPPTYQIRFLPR
# Outline: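 Fluorescence-based enzyme activity of recombinant human CYP2B6, measured 1 h post-dose against acetonitrile vehicle baseline. Screened at a single concentration of 10 uM in duplicate before concentration-response follow-up.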
# [9] = molecular target: human CYP1A2, CYP1A2 (gene 1544) (UniProt P05177); experiment: NVS_ADME_hCYP1A2: NovaScreen (NVS) CYP450-related Enzyme Activity (ADME) Assay for human CYP1A2 (AID 2283102; active = hit-call score of the fitted dose curve at least 0.9, where 1 is the maximum;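 also: potency for inhibition since loss of fluorescence marks reduced CYP1A2 activity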)
# human CYP1A2, CYP1A2 (gene 1544), sequence (P05177 whole entry, looked up): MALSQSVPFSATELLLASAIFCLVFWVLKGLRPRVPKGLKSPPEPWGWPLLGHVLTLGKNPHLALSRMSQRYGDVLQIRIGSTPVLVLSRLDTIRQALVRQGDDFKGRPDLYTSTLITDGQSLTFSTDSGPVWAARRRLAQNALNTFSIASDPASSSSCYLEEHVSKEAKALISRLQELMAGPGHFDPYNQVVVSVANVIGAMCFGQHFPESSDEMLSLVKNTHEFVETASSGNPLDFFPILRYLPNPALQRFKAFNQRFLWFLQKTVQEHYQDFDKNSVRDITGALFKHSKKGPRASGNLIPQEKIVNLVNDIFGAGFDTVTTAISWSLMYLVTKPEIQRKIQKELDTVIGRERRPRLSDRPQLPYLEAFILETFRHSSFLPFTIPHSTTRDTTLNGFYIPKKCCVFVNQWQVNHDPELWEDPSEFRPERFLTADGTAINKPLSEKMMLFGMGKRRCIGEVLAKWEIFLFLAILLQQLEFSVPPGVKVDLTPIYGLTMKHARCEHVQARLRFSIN
# Outline: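 Inhibition scored as decrease in fluorescent product versus acetonitrile negative control. Enzyme: insect-cell recombinant human CYP1A2, substrate-specific, cell-free. Reading at 0.5 h; 10 uM duplicate initial screen with positive and negative controls on every plate.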
# [10] = molecular target: human CYP2J2, CYP2J2 (gene 1573) (UniProt P51589); experiment: NVS_ADME_hCYP2J2: NovaScreen (NVS) CYP450-related Enzyme Activity (ADME) Assay for human CYP2J2 (AID 2283106; active = hit-call score of the fitted dose curve at least 0.9, where 1 is the maximum)
# human CYP2J2, CYP2J2 (gene 1573), sequence (P51589 whole entry, looked up): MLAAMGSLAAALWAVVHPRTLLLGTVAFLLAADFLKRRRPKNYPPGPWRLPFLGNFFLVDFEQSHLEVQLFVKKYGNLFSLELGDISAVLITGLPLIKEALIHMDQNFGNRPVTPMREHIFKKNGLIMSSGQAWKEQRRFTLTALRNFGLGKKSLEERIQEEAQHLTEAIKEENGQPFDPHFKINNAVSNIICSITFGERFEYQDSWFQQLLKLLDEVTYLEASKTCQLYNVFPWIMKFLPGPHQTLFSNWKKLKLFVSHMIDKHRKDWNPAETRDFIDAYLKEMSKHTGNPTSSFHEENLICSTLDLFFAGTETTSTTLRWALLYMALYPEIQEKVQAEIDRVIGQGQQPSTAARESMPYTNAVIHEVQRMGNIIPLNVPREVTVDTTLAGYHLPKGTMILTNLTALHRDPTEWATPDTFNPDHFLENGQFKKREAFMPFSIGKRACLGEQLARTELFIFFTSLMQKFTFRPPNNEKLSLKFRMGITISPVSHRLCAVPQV
# Outline: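 Cell-free assay of recombinant CYP2J2 with a fluorogenic substrate, read 1 h after dosing; loss of signal versus acetonitrile. Primary screen at 10 uM in duplicate, then concentration-response up to 20 uM for chemicals passing threshold (e.g., 30% inhibition).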
# [11] = molecular target: human CYP2D6, CYP2D6 (gene 1565) (UniProt P10635); experiment: NVS_ADME_hCYP2D6: NovaScreen (NVS) CYP450-related Enzyme Activity (ADME) Assay for human CYP2D6 (AID 2283107; active = hit-call score of the fitted dose curve at least 0.9, where 1 is the maximum)
# human CYP2D6, CYP2D6 (gene 1565), sequence (P10635 whole entry, looked up): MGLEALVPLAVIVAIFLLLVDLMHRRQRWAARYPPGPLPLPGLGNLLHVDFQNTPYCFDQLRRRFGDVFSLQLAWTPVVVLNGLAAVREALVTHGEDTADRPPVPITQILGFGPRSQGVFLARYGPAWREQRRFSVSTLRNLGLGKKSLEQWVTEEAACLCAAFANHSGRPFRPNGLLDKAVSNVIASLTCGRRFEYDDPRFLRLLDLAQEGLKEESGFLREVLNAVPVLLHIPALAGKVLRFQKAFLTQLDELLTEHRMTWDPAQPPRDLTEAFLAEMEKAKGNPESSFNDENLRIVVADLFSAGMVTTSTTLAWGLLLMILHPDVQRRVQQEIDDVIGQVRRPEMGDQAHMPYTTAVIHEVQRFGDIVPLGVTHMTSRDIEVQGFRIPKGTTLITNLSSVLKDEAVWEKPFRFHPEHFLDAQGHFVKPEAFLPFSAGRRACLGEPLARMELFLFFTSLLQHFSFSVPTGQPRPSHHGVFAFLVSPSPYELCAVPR
# Outline: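 Biochemical fluorescence assay, insect-cell-derived enzyme. Read at 1 h; inhibition taken from loss of signal against acetonitrile. Screened at 10 uM in duplicate, with concentration series for actives.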
# [12] = molecular target: human CYP2C9, CYP2C9 (gene 1559) (UniProt P11712); experiment: NVS_ADME_hCYP2C9: NovaScreen (NVS) CYP450-related Enzyme Activity (ADME) Assay for human CYP2C9 (AID 2283108; active = hit-call score of the fitted dose curve at least 0.9, where 1 is the maximum)
# human CYP2C9, CYP2C9 (gene 1559), sequence (P11712 whole entry, looked up): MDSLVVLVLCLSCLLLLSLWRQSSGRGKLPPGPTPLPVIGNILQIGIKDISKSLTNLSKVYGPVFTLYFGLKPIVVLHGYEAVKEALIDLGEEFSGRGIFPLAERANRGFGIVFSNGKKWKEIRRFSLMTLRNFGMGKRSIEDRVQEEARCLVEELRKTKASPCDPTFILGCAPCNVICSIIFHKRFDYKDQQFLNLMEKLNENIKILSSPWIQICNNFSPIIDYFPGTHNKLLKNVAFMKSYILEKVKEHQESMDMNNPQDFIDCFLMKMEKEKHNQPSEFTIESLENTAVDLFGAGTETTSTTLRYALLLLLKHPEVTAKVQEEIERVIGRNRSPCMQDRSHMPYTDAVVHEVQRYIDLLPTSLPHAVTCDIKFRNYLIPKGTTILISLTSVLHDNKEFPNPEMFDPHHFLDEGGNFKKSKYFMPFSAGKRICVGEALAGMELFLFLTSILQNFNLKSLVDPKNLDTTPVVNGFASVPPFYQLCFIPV
# Outline: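 Fluorescence readout of CYP2C9 activity (SF9-expressed human enzyme) at 0.75 h. The primary screen used 10 uM in duplicate, with concentration-response follow-up for actives; acetonitrile was the negative control.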
# [13] = molecular target: Cytochrome P450 2C19 (Homo sapiens) (UniProt P33261); experiment: NVS_ADME_hCYP2C19: NovaScreen (NVS) CYP450-related Enzyme Activity (ADME) Assay for human CYP2C19 (AID 2283113; active = hit-call score of the fitted dose curve at least 0.9, where 1 is the maximum;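 as to AC50: potency for inhibition seen as loss of fluorescent signal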)
# Outline: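 Biochemical CYP2C19 inhibition screen: insect-cell recombinant protein plus fluorescent substrate, 1 h, fluorescence intensity. Acetonitrile defined baseline activity. Single 10 uM concentration in duplicate, with concentration-response follow-up for actives.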
# [14] = molecular target: rat CYP2A1, Cyp2a1 (gene 24894) (UniProt P11711); experiment: NVS_ADME_rCYP2A1: NovaScreen (NVS) CYP450-related Enzyme Activity (ADME) Assay for rat CYP2A1 (AID 2283114)
# rat CYP2A1, Cyp2a1 (gene 24894), sequence (P11711 whole entry, looked up): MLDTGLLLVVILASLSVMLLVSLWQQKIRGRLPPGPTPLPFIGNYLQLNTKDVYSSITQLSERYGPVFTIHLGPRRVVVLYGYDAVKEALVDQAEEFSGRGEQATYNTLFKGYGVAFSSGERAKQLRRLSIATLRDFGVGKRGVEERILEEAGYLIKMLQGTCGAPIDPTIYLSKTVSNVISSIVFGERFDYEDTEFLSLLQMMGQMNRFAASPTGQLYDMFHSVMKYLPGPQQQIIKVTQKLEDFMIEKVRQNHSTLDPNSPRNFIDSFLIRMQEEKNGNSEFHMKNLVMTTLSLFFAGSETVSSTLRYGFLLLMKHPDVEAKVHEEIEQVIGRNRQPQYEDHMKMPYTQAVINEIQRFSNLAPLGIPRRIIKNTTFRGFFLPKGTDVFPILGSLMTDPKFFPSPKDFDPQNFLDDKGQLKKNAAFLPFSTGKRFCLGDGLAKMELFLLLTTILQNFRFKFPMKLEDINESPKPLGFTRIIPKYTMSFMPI
# Outline: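 Recombinant rat CYP2A1, cell-free, fluorogenic substrate turnover read by fluorescence intensity 0.75 h after dosing. Primary screen at 10 uM in duplicate; actives rerun as concentration-response up to 20 uM; loss of signal versus acetonitrile control.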
# [15] = molecular target: rat CYP1A2, Cyp1a2 (gene 24297) (UniProt P04799); experiment: NVS_ADME_rCYP1A2: NovaScreen (NVS) CYP450-related Enzyme Activity (ADME) Assay for rat CYP1A2 (AID 2283115; active = hit-call score of the fitted dose curve at least 0.9, where 1 is the maximum)
# rat CYP1A2, Cyp1a2 (gene 24297), sequence (P04799 whole entry, looked up): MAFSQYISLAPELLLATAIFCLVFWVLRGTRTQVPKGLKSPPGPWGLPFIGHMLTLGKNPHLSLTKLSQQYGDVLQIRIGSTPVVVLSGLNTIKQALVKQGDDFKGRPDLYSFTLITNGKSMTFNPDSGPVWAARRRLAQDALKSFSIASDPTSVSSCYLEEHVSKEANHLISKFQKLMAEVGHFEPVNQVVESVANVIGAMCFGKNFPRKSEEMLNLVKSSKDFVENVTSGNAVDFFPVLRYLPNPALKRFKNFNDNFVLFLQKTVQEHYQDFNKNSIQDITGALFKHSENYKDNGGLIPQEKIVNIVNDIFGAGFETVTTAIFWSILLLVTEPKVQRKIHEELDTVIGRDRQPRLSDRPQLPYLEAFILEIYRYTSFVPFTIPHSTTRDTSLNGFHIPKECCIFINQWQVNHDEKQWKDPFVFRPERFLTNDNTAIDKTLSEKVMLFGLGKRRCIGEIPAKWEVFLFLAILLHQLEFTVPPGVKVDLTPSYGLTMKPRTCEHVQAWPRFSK
# Outline: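 Cell-free recombinant rat enzyme with fluorogenic substrate, read by fluorescence intensity 1 hour after dosing. Loss of signal versus acetonitrile negative control; primary screen at 10 uM in duplicate, actives followed in concentration series.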
# [16] = molecular target: rat CYP2A2, Cyp2a2 (gene 24895) (UniProt P15149); experiment: NVS_ADME_rCYP2A2: NovaScreen (NVS) CYP450-related Enzyme Activity (ADME) Assay for rat CYP2A2 (AID 2283116; active = hit-call score of the fitted dose curve at least 0.9, where 1 is the maximum)
# Outline: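 Cell-free recombinant rat CYP2A2 activity with fluorogenic substrate, fluorescence read 0.2 h after dosing. Chemicals screened at 10 uM in duplicate, hits then run in concentration-response up to 20 uM; signal loss versus acetonitrile baseline.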
# [17] = molecular target: Cytochrome P450 3A4 (Homo sapiens) (UniProt P08684); experiment: NVS_ADME_hCYP3A4: NovaScreen (NVS) CYP450-related Enzyme Activity (ADME) Assay for human CYP3A4 (AID 2283110; active = hit-call score of the fitted dose curve at least 0.9, where 1 is the maximum)
# Outline: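 Compounds were first screened in duplicate at 10 uM against recombinant CYP3A4 produced in insect cells, then actives were run in concentration series. Enzyme activity was measured by fluorescence after 0.33 hour, with acetonitrile as baseline.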
# [18] = molecular target: human CYP2C8, CYP2C8 (gene 1558) (UniProt P10632); experiment: NVS_ADME_hCYP2C8: NovaScreen (NVS) CYP450-related Enzyme Activity (ADME) Assay for human CYP2C8 (AID 2283104)
# human CYP2C8, CYP2C8 (gene 1558), sequence (P10632 whole entry, looked up): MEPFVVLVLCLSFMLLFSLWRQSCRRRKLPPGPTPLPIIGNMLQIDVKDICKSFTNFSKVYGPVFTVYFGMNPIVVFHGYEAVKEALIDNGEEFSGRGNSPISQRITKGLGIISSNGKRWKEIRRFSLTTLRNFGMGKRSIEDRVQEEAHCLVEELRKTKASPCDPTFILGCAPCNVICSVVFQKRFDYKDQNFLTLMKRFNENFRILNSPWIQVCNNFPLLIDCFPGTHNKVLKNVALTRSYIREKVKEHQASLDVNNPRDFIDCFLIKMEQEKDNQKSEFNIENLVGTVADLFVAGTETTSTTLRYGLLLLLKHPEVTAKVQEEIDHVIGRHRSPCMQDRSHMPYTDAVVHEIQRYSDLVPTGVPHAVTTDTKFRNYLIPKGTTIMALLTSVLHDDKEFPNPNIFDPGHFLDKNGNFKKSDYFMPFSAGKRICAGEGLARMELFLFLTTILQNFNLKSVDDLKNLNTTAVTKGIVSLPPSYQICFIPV
# Outline: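 Recombinant human CYP2C8 with fluorogenic substrate, 0.5 h, fluorescence intensity; signal loss fitted versus acetonitrile. Screened in duplicate at 10 uM, then actives run in concentration-response up to 20 uM.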
# [19] = molecular target: human CYP4F12, CYP4F12 (gene 66002) (UniProt Q9HCS2); experiment: NVS_ADME_hCYP4F12: NovaScreen (NVS) CYP450-related Enzyme Activity (ADME) Assay for human CYP4F12 (AID 2283111; active = hit-call score of the fitted dose curve at least 0.9, where 1 is the maximum)
# Outline: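 Cell-free fluorescence assay of recombinant human CYP4F12 activity on a specific substrate, read 0.5 h after dosing. Primary screen in duplicate at 10 uM, then concentration series for actives; loss of signal fitted against acetonitrile negative control.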
compound,measurement,setting,value
COP(=S)(OC)Oc1ccc([N+](=O)[O-])cc1,outcome,[1],inactive
same,AC50,[2],20000 nM (active)
same,AC50,[3],21900 nM (active)
same,AC50,[4],21700 nM (active)
same,outcome,[5],inactive
same,AC50,[6],2850 nM (active)
same,AC50,[7],6610 nM (active)
same,AC50,[8],547 nM (active)
same,AC50,[9],1060 nM (active)
same,AC50,[10],2250 nM (active)
same,AC50,[11],4790 nM (active)
same,AC50,[12],4050 nM (active)
same,AC50,[13],250 nM (active)
same,AC50,[14],7120 nM (active)
same,outcome,[15],inactive
same,AC50,[16],5690 nM (active)
[2H]C1([2H])[n+]2ccccc2-c2cccc[n+]2C1([2H])[2H],outcome,[1],inactive
same,outcome,[2],inactive
same,outcome,[3],inactive
same,outcome,[4],inactive
same,AC50,[11],2030 nM (active)
same,AC50,[17],2250 nM (active)
C[C@H]1[C@H](c2ccc(Cl)cc2)SC(=O)N1C(=O)NC1CCCCC1,outcome,[1],inactive
same,AC50,[2],13600 nM (active)
same,AC50,[3],18100 nM (active)
same,AC50,[4],9320 nM (active)
same,AC50,[13],7380 nM (active)
CC1(c2ccc(Oc3ccccc3)cc2)OC(=O)N(Nc2ccccc2)C1=O (stereo unspecified),AC50,[1],34100 nM (active)
same,AC50,[2],11800 nM (active)
same,AC50,[3],16900 nM (active)
same,AC50,[4],30300 nM (active)
N#Cc1c(Cl)c(Cl)c(Cl)c(C#N)c1Cl,AC50,[1],1830 nM (active)
same,AC50,[2],1740 nM (active)
same,AC50,[3],197 nM (active)
same,AC50,[4],2270 nM (active)
same,AC50,[5],192 nM (active)
same,outcome,[6],inactive
same,AC50,[9],406 nM (active)
same,AC50,[18],213 nM (active)
same,AC50,[17],302 nM (active)
same,outcome,[13],inactive
same,outcome,[15],inactive
COP(=S)(OC)Oc1ccc(SC)c(C)c1,outcome,[1],inactive
same,outcome,[2],inactive
same,outcome,[3],inactive
same,outcome,[4],inactive
same,AC50,[8],8760 nM (active)
same,AC50,[9],2760 nM (active)
same,AC50,[10],1060 nM (active)
same,AC50,[12],5540 nM (active)
same,AC50,[13],2450 nM (active)
same,AC50,[14],5640 nM (active)
CCCN(CCOc1c(Cl)cc(Cl)cc1Cl)C(=O)n1ccnc1,AC50,[1],32500 nM (active)
same,AC50,[2],15500 nM (active)
same,AC50,[3],30400 nM (active)
same,outcome,[4],inactive
same,AC50,[5],784 nM (active)
same,AC50,[7],453 nM (active)
same,AC50,[8],124 nM (active)
same,AC50,[9],616 nM (active)
same,AC50,[18],1850 nM (active)
same,AC50,[10],94 nM (active)
same,AC50,[11],2180 nM (active)
same,AC50,[12],578 nM (active)
same,AC50,[13],24.5 nM (active)
same,AC50,[14],512 nM (active)
same,outcome,[15],inactive
same,AC50,[16],9.34 nM (active)
O=C(NC(=O)c1c(F)cccc1F)Nc1ccc(OC(F)(F)C(F)OC(F)(F)F)c(Cl)c1 (stereo unspecified),outcome,[1],inactive
same,outcome,[2],inactive
same,AC50,[3],9750 nM (active)
same,outcome,[4],inactive
same,outcome,[18],inactive
COC(=O)c1ccccc1CS(=O)(=O)NC(=O)Nc1nc(OC)cc(OC)n1,outcome,[1],inactive
same,outcome,[2],inactive
same,outcome,[3],inactive
same,outcome,[4],inactive
ClC1C(Cl)C(Cl)C(Cl)C(Cl)C1Cl (stereo unspecified),outcome,[1],inactive
same,outcome,[2],inactive
same,outcome,[3],inactive
same,outcome,[4],inactive
same,AC50,[19],17300 nM (active)
Cc1[nH]c(=O)n(C(C)(C)C)c(=O)c1Cl,outcome,[1],inactive
same,AC50,[2],9860 nM (active)
same,AC50,[3],16000 nM (active)
same,outcome,[4],inactive
same,AC50,[13],6800 nM (active)
COC(=O)c1ccccc1S(=O)(=O)NC(=O)N(C)c1nc(C)nc(OC)n1,outcome,[1],inactive
same,outcome,[2],inactive
same,outcome,[3],inactive
same,outcome,[4],inactive
